Measurements reported in publication PMC4336329 (PLoS ONE, 2015).
Out of some 310,000 compounds screened, about 14,000 (4.5%) showed an effect of 50% or more. Effects have a minus sign here. The list comes from a sample in which strong results are over-represented; it also holds similar structures and randomly drawn compounds.

These compounds were tested against human ether-à-go-go-related gene (hERG) potassium channel (human, UniProt Q12809) (assay: primary screen, population patch clamp on CHO cells stably expressing hERG; higher = less effect of the substance).
human ether-à-go-go-related gene (hERG) potassium channel, sequence (Q12809 whole entry, looked up): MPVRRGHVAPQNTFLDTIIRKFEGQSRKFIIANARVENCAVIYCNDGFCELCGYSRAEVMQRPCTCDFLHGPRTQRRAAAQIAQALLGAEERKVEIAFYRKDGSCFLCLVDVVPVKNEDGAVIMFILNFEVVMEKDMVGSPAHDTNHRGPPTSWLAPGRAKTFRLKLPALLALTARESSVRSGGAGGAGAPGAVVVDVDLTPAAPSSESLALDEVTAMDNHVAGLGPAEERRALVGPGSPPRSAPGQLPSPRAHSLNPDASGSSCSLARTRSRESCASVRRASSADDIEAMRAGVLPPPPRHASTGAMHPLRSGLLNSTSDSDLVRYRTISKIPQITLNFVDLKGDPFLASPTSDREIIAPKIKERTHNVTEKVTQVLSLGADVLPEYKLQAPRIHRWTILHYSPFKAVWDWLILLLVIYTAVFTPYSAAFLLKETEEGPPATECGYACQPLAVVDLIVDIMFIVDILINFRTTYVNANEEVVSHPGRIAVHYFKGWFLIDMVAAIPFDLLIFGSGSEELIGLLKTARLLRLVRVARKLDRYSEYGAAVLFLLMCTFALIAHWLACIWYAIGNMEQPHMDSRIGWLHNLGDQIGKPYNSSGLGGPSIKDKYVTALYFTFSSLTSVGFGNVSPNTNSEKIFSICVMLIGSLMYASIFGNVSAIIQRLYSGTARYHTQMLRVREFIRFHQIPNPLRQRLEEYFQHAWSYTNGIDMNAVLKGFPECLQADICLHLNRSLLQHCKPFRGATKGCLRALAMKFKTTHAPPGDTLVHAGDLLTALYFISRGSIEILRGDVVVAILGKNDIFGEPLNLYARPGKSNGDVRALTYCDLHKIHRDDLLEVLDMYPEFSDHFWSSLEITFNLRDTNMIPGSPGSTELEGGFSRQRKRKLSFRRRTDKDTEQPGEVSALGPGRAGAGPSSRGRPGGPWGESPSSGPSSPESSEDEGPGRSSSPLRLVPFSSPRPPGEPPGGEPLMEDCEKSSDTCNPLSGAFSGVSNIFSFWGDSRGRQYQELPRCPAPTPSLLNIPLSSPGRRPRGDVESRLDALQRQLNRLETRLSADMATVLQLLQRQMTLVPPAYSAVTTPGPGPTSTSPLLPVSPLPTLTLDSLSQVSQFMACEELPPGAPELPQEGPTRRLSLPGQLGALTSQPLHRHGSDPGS
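Also: peak tail current of the secondary pulse compared with the same well before compound.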

SMILES | hERG current change (%, negative = inhibition) at 10uM [%]
CSc1cccc(NC(=S)N(CCCN2CCCC2)Cc2cccs2)c1 | -63.7
O=c1[nH]c(CSc2nc3ccccc3[nH]2)nc2c1cnn2-c1ccccc1 | -17.6
CSCCC(=O)N1CCCC(N(C)CCc2ccccc2)C1 (centres unmarked) | -56.8
C=C(C)COc1ccc2c(C)c(CCC(=O)N3C[C@H]4C[C@@H](C3)c3cccc(=O)n3C4)c(=O)oc2c1 | -60.4
Cc1cc(Br)ccc1NC(=O)CNC(=O)Cc1ccc(S(=O)(=O)N2CCOCC2)s1 | -33.8
C=CCN(C(=O)CCC(=O)Nc1cc(C)on1)C(C(=O)NC1CCCC1)c1ccc(Cl)cc1 (centres unmarked) | -56.3
O=C(Nc1c(F)cccc1F)c1cnc(N2CCN(c3ccccn3)CC2)c2ccccc12 | -4.56
CCOC(=O)C1=C(c2ccccc2)O/C(=C(/C(=O)OC)C(F)(F)F)S1 | -3.45
CS(=O)(=O)N1N=C(c2ccccc2)CC1c1ccc2c(c1)OCO2 (centres unmarked) | 13.9
CC(=O)CC(=O)NC(=NC1CCCCC1)Nc1nc(C)cc(C)n1 | 7.01
C=CCOc1ccc(Br)cc1CNC(C)(C)C.Cl | -14.7
CCOc1ccc(CNC(=O)C(=O)c2cn(CC(=O)N3CCOCC3)c3ccccc23)cc1OC | 17.1
Nc1cc(C(=O)N2CCN(c3ccc([N+](=O)[O-])cc3)CC2)ccc1N1CC2CC(C1)c1cccc(=O)n1C2 (centres unmarked) | -35.3
O=C(NCc1cccs1)C1CCN(S(=O)(=O)c2cccs2)CC1 | -32.1
CN(Cc1ccc(Cl)cc1)C(=O)c1cc(S(=O)(=O)N2CCOCC2)ccc1N1CCCC1 | -72.8
CCn1c(CCn2ccnc2C)n[nH]c1=S | -1.48
O=C(CN1CCCC1)Nc1cc(C(F)(F)F)cc(C(F)(F)F)c1 | -17.9
CC(NC(=O)c1cc2ccccc2o1)c1cccs1 (centres unmarked) | -15.6
COc1ccc(OC)c(C2=NOC(C(=O)Nc3cccnc3)C2)c1 (centres unmarked) | -9.42
COc1cc(C(=O)N2CCN(c3ncnc4sc(C)c(C)c34)CC2)cc(OC)c1OC | -47.2
Cc1cccc(C(=O)OCCN2CCOCC2)c1.Cl | 12.3
Nn1c(SCC(=O)Nc2ccccc2F)nnc1-c1cccs1 | -65.7
c1cc(-c2nnn(CCOCCn3nnc(-c4ccncc4)n3)n2)ccn1 | -0.329

SMILES | hERG current change (%, negative = inhibition) at 10uM [%]
Cc1ccccc1-c1cc(C(=O)NCC2CC2)nn1CC1CC(c2cccc([N+](=O)[O-])c2)=NO1 (centres unmarked) | -26.6
OCCC#Cc1ccc(CN2CCN(Cc3ccsc3)C(CCO)C2)cc1 (centres unmarked) | -4.59
CC(=O)Nc1cccc(NC(=O)C(F)(F)F)c1 | 21.2
C[C@]12CC[C@@H]3c4ccc(O)c(O)c4CC[C@H]3[C@@H]1CC[C@@H]2O | 15.4
Cc1cc(Cn2nc(-c3ccccc3)cc2C(=O)NCc2cccc(C(F)(F)F)c2)on1 | 10.8
CCN(CC)C(=O)C1CCCN(Cc2cccc(Oc3ccccc3)c2)C1 (centres unmarked) | -19.6
CCN(CC)C1CCN(C(=O)c2cc(COc3ccccc3SC)on2)C1 (centres unmarked) | -68.4
CCOP(=O)(OCC)C(O)c1ccc(OC)c(OC)c1 (centres unmarked) | 15.6
CCc1nc2sc3c(c2c(=O)n1N)CC(C)(C)OC3 | 7.31
COc1cccc2c1Oc1ncccc1N(C(=O)CCC(=O)NCc1ccc(C)cc1)C2 | -34.4
Cc1ccc2c(c1)C1CN(C)CCC1N2C(=O)Cc1cccs1.Cl (centres unmarked) | -46.9
Cc1ccc(S(=O)(=O)N(C)c2ccc(OC(=O)CN3C(=O)NC4(CCCC4)C3=O)cc2)cc1C | 9.26
COCCNc1nc(CSc2ccccc2)nc2sc(C)c(C)c12 | -5.97
O=C(CCN1C(=O)COc2ccccc21)NCc1cccnc1 | 6.28
CCOC(=O)N1CCN(C(=O)CN(C)S(=O)(=O)c2ccc(Cl)cc2)CC1 | 8.13
CC1=C(C)CS(=O)N(S(=O)(=O)c2ccccc2)C1 (centres unmarked) | -16.3
O=C(/C=C/c1ccc(F)cc1)Nc1ccc(S(=O)(=O)N2CCOCC2)cc1 | 9
O=C(O)CC1SC(=O)N(Cc2ccccc2)C1=O (centres unmarked) | 21
COCCNC(=O)c1c[nH]c2ccc(S(=O)(=O)N3CCc4ccccc43)cc2c1=O | 6.11
N#C/C(=C/c1ccc(O)cc1)C(=O)NCc1ccc(Cl)cc1 | 23.1
COc1ccc(-c2cc(-c3ccc(OC)cc3)c(C#N)c(SC)n2)cc1 | 5.38
CC(C)N(Cc1ccccc1)CC(O)COc1ccc(S(=O)(=O)N2CCOCC2)cc1Cl (centres unmarked) | -32.3
COc1ccc(NC(=O)CCCN(C)S(=O)(=O)c2ccc(C)cc2)cc1 | -26.8

SMILES | hERG current change (%, negative = inhibition) at 10uM [%]
CC(C)c1nnc(NC(=O)c2cnccn2)s1 | 16.2
Br.CCCCn1c(=N)n(CC(=O)c2ccc(Br)s2)c2ccccc21 | -52.8
Nc1nc(Nc2ccccc2F)nc(N2CCOCC2)c1[N+](=O)[O-] | 4.6
O=C1CCN(CCc2ccccc2)CCN1CCSc1ccccc1 | -76.4
CC(C)(C)OC(=O)NCCCC1=CC2=CC(=O)C(C)(OC(=O)c3ccco3)C(=O)C2=CO1 (centres unmarked) | 5.99
COc1ccc(C(CNC(=O)c2cccc(NS(=O)(=O)c3ccc(C)c(F)c3)c2)N2CCCC2)cc1 (centres unmarked) | -64
CCSC1=N/C(=C\C=C2/Oc3ccccc3N2CC)C(=O)S1 | -3.2
Cc1nc(C)c(-c2ccc(SCc3cccc(F)c3)nn2)s1 | -50.6
Cc1nnc(-c2ccc(N3CCCCCC3)c([N+](=O)[O-])c2)o1 | -4.52
CC1CC(C)CN(CCOCCSc2ccc(Cl)cc2)C1.O=C(O)C(=O)O (centres unmarked) | -72.4
Cc1ccc2[nH]c(SCC(=O)N3CCOCC3)nc2c1C | 8.6
COc1cc(C)ccc1OCCOCCOc1cccc2ccc(C)nc12.O=C(O)C(=O)O | -29.3
O=C(N1CCCCCC1)n1c(Cc2ccccc2)nc2ccccc21 | -30.5
O=C(NC1CC2CCCC(C1)N2Cc1ccccc1)c1cccc(F)c1 (centres unmarked) | -56.8
NC(=O)C1CCCN(CC(O)COCc2ccc(Cl)cc2)C1.O=C(O)C(=O)O (centres unmarked) | -8.86
COc1cc2cc(C(=O)N3CCOCC3)cc(-c3ccc(C)cc3)c2cc1OC | -8.61
CN(C)CC(=O)c1c(N)n(Cc2ccccc2)c(=O)n(C)c1=O | -7.58
N#Cc1ccc(OCC(=O)Nc2ccncc2)cc1 | 18.1
O=C(Nc1ccc2c(c1)OCCO2)C1CCN(C(=O)c2ccc(Br)cc2)CC1 | -52.7
COc1cc2[nH]c3ccccc3c2cc1C | 2.45
O=C(Nc1cccc(-c2nc3ncccc3o2)c1)c1ccccc1 | -9.36
CCOc1ccc(C(=O)NCCCN(CC)CC)cc1 | -51.8
CC(=O)Nc1ccc(S(=O)(=O)NCCCN2CCOCC2)cc1 | 16

SMILES | hERG current change (%, negative = inhibition) at 10uM [%]
Cc1cc(NC2CCCCC2)n2c(n1)nc1ccccc12 | -55.1
CCOC(=O)c1c(NC(=O)C(C)N2CCN(S(=O)(=O)c3cccs3)CC2)sc2c1CCC(C)C2 (centres unmarked) | 6.72
CCOc1ccc(NC(=O)C2CCCN(c3nn4c(=O)cc(C)nc4s3)C2)cc1 (centres unmarked) | -7.14
O=C(O)C1CCN(C(=O)COc2ccc(Br)cc2)CC1 | 38
O=C(O)c1ccc(NC(=O)C(c2ccccc2)c2ccccc2)cc1 | 14.3
O=C(Nc1cccnc1Cl)C1CCCN(c2ncnc3c2nc2n3CCCCC2)C1 (centres unmarked) | -42
CCOC(=O)Cc1csc(NS(=O)(=O)Cc2ccccc2)n1 | 3.54
Clc1ccc(C(Cn2ccnc2)OCc2c(Cl)cccc2Cl)c(Cl)c1 (centres unmarked) | -32
COc1ccc(CNC(=O)C2CCCN(c3ncnc4c3nc3n4CCCCC3)C2)cc1 (centres unmarked) | -37.6
Cc1ccc(S(=O)(=O)N2CCN(Cc3ccccc3C(F)(F)F)CC2)cc1 | -5.53
COc1ccccc1NC(=O)Cn1cncc1-c1ccc([N+](=O)[O-])cc1 | 2.57
Cc1cccc(OCC(=O)N(Cc2ccccc2)c2c(N)n(Cc3ccccc3)c(=O)[nH]c2=O)c1 | -11.2
O=C(c1ccc2nc3ccc(Cl)cc3c(=O)n2c1)N1CCC2(CC1)OCCO2 | -40.3
CC(C)(C)OC(=O)NCCCCCNC(=O)c1[nH]cnc1C(=O)Nc1ccccc1 | -53.2
CCCCn1c(N)c(N(CC(C)C)C(=O)CCCc2cccs2)c(=O)[nH]c1=O | -9.44
CSc1ccc(CN(C)C(=O)c2cc3ccccc3o2)cc1 | 21.2
COc1ccccc1C(=O)Nc1ccnn1C1CCN(CCCc2ccccc2)CC1 | -78.3
CCC(=O)n1nc(-c2ccco2)nc1N | 10.8
Cc1ccc(NC(=O)CSc2nnc(C)n2-c2ccccc2)cc1 | -3.7
O=C(c1cccs1)N1CCCC(c2nc3c(nnn3Cc3cccc(Cl)c3)c(=O)[nH]2)C1 (centres unmarked) | -36.6
